Mtb betalactam – beta-lactam sensitization of Mtb H37Rv; M. tuberculosis H37Rv growth with meropenem, percent inhibition; inhibition, % at 25 µM; 0.27% of 330,000 active; call rule not given here;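 also: growth measured after seven days incubation then overnight dye step; 0% = bacteria only wells and 100% = bacteria with antibiotic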
Mtb FBA inh – inhibitors of M. tuberculosis fructose-bisphosphate aldolase. P9WQA3. purified M. tuberculosis FBA, fluorescence read-out. inhibition, % at 1 µM. 2.3% of 360,000 active. AID 588726;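 also: 0% = vehicle and 100% = reference inhibitor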
UGM FP inh – inhibitors of M. tuberculosis UDP-galactopyranose mutase; P9WIQ1; purified UGM, fluorescence polarization probe displacement; inhibition, % at 10 µM; 0.06% of 320,000 active; in the data active = inhibition above about 10%, passing the limit was not always enough
RecA intein inh – inhibitors of M. tuberculosis RecA intein splicing; 0.75% of 290,000 active; P9WHJ3; inhibition, % (concentration not given with the values); cell-free RecA intein splicing, fluorescence; in the data active = inhibition above about 30%;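 also: 0% = vehicle wells and 100% = reference inhibitor control wells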
Target sequence (P9WHJ3 whole entry, looked up): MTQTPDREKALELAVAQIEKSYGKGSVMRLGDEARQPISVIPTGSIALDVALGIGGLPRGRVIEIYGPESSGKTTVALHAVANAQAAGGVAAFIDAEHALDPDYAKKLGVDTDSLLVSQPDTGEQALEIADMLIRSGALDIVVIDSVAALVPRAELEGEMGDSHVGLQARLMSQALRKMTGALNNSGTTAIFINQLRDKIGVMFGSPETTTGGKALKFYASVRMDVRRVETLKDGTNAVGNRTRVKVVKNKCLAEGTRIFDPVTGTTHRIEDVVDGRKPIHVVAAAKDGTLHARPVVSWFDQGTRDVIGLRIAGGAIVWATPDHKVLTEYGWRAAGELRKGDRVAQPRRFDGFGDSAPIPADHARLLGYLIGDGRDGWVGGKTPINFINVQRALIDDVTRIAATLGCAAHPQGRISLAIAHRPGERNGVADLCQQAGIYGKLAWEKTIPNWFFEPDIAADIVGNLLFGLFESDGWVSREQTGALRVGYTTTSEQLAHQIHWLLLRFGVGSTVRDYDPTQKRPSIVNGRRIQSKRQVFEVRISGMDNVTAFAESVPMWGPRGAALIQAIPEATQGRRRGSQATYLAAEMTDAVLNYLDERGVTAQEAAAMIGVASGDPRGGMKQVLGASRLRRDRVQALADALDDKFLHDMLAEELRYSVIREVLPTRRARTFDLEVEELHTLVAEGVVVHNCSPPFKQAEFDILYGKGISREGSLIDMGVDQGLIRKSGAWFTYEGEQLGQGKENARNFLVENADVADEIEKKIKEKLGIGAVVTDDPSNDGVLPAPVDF
GDH-TPI counter-1 – counter-screen for M. tuberculosis FBA inhibitors: GDH-TPI coupled enzymes; AID 588335; 1.2% of 360,000 active; inhibition, % at 4.8 µM; GDH-TPI coupled enzyme counterscreen, NADH absorbance; in the data active = inhibition above about 30%;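 also: 0% = DMSO wells and 100% = wells lacking the enzyme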
Rv3671c protease – inhibits the M. tuberculosis serine protease Rv3671c; inhibition, % at 5.96 µM; P9WHR9; AID 2606; 0.048% of 320,000 active; in the data active = inhibition above about 38%;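 also: extracellular domain of Rv3671c used as enzyme; 0% = enzyme with DMSO and 100% = no enzyme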
Mtb FBA inh conf – Mtb FBA inhibition, confirmed | shares compounds with Mtb FBA inh | inhibition, % at 1 µM | purified M. tuberculosis FBA, fluorescence read-out | 78% of 5,600 active;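 also: 0% = vehicle wells and 100% = reference inhibitor wells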
GDH-TPI counter-2 – inhibits GDH-TPI coupling enzymes, flagging Mtb FBA hits; shares compounds with Mtb FBA inh; GDH-TPI coupled enzyme counterscreen, fluorescence; inhibition, % at 1 µM; 81% of 5,600 active; AID 652141; in the data active = inhibition above about 10%
Active calls of the source: *; i = inactive; . = no result shown; + = active, no number. Rows were chosen to be rich in hits. Some 4% of all compounds tested hit in one or more screens of this group. Rule as the data show it, unless noted: active = inhibition above about 27%; inactive = the rest.

SMILES | Mtb betalactam | Mtb FBA inh | UGM FP inh | RecA intein inh | GDH-TPI counter-1 | Rv3671c protease | Mtb FBA inh conf | GDH-TPI counter-2
Cc1[nH][nH]c(=O)c1C | -6 | 4 | 3 | . | 5 | -5 | . | .
C=CCOc1c(Br)cc(C2C3=C(CCCC3=O)N(C)C3=C2C(=O)CCC3)cc1OCC | 5 | 58* | 2 | -125 | 14 | -17 | 58* | 41*
COc1ccc2nc3c(C)n(C)ccc-3c2c1 | . | 57* | . | . | 4 | . | 73* | 49*
Cc1ccc(CNC(=O)CN(Cc2cccs2)C(=O)C2(C)CC(=O)N=C3C=CC=CN32)cc1 (configuration not stated) | 0 | 80* | 0 | 0 | 14 | -9 | 51* | 39*
Nc1ccccc1C(=O)N1CCc2ccccc21 | 2 | 1 | 4 | 2 | -3 | 1 | . | .
COc1ccc(OC)c(/C=N/NC(=O)c2[nH]nc3c2CCc2ccccc2-3)c1 | -1 | 45* | 3 | 0 | 15 | -9 | + | +
O=c1cc(-c2ccccc2)oc2ccccc12 | 2 | -2 | 0 | . | 0 | -5 | . | .
COc1ccccc1-c1nc(C#N)c(N2CCc3ccccc3C2)o1 | 22 | 106* | -3 | -2 | 14 | 5 | -5 | -5
CCCCN(C)CCNC(=O)c1c[nH]c2ccc(S(=O)(=O)N(CC)CC)cc2c1=O | -1 | 29* | 3 | 0 | 21 | 6 | 51* | 52*
C=CCOC(=O)COc1cc(C)cc2oc(=O)c3c(c12)CCC3 | 8 | 57* | 2 | 2 | 17 | -1 | + | 170*
CCOP(=O)(OCC)c1nc(-c2ccc(C)cc2)oc1NCc1ccccc1 | 13 | 84* | -5 | 1 | -4 | 1 | 172* | 186*
CN(CC(=O)Nc1cccc(F)c1)C(=O)c1cc(-c2ccccc2)nc2ccccc12 | -10 | 4 | 2 | -2 | 3 | -24 | . | .
CC(=O)Nc1ccc(NC(=O)COC(=O)COc2ccc3ccccc3c2)cc1 | 7 | 0 | 2 | . | -3 | -3 | . | .
COc1ccc(-c2sc(C(=O)c3ccc(Cl)cc3Cl)cc2CC(=O)O)cc1 | -4 | 45* | 5 | -39 | 16 | -13 | 73* | 55*
CCOc1nc(-c2ccc(OC)cc2)ccc1-c1noc(C)n1 | -4 | 76* | -3 | -5 | 9 | -9 | 92* | 78*
CCOC(=O)c1ccc(-c2ccc3c(=O)c4ccccc4n(C)c3c2)cc1F | 98 | 57* | 0 | -9 | 13 | -11 | 133* | 117*
N#Cc1ccc(C(=O)NC23CC4CC(CC(C4)C2)C3)cc1 | -2 | 3 | 0 | -3 | 0 | -2 | . | .
Cc1cc(NCc2ccccc2)n2ncc(-c3ccccc3)c2n1 | 57 | 28* | -1 | 6 | 13 | -4 | 123* | 123*
CCC[C@@H](CN1CCC[C@H]1CN1C(N)=NC[C@H]1CC(C)C)N1C[C@@H]([C@H](C)CC)N(CCCC2CCCC2)C1=N | 100 | 6 | . | . | 3 | -4 | . | .
Cc1ccc2nc(NCCNC(=O)c3ccccc3)c(C#N)cc2c1 | -5 | 48* | -4 | -28 | 3 | -2 | 189* | 144*
Cc1ccc(-c2cn3c(n2)CCCC3)cc1 | 44 | 38* | -3 | 0 | -5 | -1 | + | 159*
OCc1ccccc1-c1cccc2nccn12 | . | 15 | . | . | 13 | . | . | .
O=c1c2ccccc2nc2c3ccccc3c(NCc3cccnc3)nn12 | -5 | 2 | -2 | . | 3 | 4 | . | .
CCn1cc(C(=O)NC(C)C)c(=O)c2cc(F)c(N3CCN(C(=O)c4ccco4)CC3)cc21 | 28 | 55* | -1 | -1 | 7 | -11 | 100* | 70*
Cc1cc(OCC(=O)NC2CCN(Cc3ccccc3)CC2)c2c(C)c(C)c(=O)oc2c1 | 0 | 8 | 1 | 0 | 19 | -1 | . | .
SMILES | Mtb betalactam | Mtb FBA inh | UGM FP inh | RecA intein inh | GDH-TPI counter-1 | Rv3671c protease | Mtb FBA inh conf | GDH-TPI counter-2
COCc1[nH]nc2c1C(c1ccnc3ccccc13)C(C#N)=C(N)O2 (configuration not stated) | -6 | -3 | -1 | 7 | 17 | 1 | . | .
Cc1nc(NC(=O)c2ccc([N+](=O)[O-])cc2Cl)sc1C(=O)N(C)C | 8 | 91* | 2 | 1 | 13 | -11 | + | 162*
Cn1c(C(=O)NCCCN2CCOCC2)cc2c(=O)n(C)c3ccccc3c21 | 3 | 13 | 5 | 2 | -1 | -8 | . | .
COc1ccc(/C=N\NC(=O)C2=NNC(=O)C2C)cc1 (configuration not stated) | -7 | -2 | 0 | -6 | 19 | -4 | . | .
COCCCNC(=O)c1oc2ccc(S(=O)(=O)N(C)C3CCCCC3)cc2c1C | -1 | -2 | 0 | 2 | -5 | -11 | . | .
CCCC[C@@H]1CCCO[C@@](C(=O)NCc2ccc(C)o2)(C(F)(F)F)C1 | -6 | 0 | -2 | 4 | 10 | 5 | . | .
CCC(C)(C)C(=O)Nc1ncc(S(=O)(=O)c2ccc([N+](=O)[O-])cc2)s1 | 89 | 76* | 3 | 0 | -3 | 2 | 4 | -1
C(=C\c1ccccc1)/CN1CCN(Cc2nc(Cc3ccccc3)no2)CC1 | 2 | 1 | 0 | 1 | 10 | -7 | . | .
O=c1cc(C(F)(F)F)[nH]c2ccc(C(F)(F)F)cc12 | 0 | 35* | 1 | 1 | 5 | -5 | 65* | 50*
O=C(CCCCCN1C(=O)c2cccc3cccc(c23)C1=O)NC1CCS(=O)(=O)C1 (configuration not stated) | -6 | 39* | 2 | 0 | 11 | 1 | 134* | 117*
CN1CC=C2C(C#N)=C(N)C(C#N)(C#N)C(Cc3ccccc3)C2C1 (configuration not stated) | 45 | 32* | -5 | -37 | 15 | 6 | 164* | 151*
O=c1[nH]c(N/N=C/c2cc3c(cc2[N+](=O)[O-])OCO3)nc2ccccc12 | -3 | 4 | 0 | -1 | -3 | 1 | . | .
Cc1nn(-c2ccccc2)c(Cl)c1/C=C(/CC(=O)O)c1nc2ccccc2s1 | . | -1 | . | . | 25 | . | . | .
CCOC(=O)C1CCCN(C(=O)c2ccc([N+](=O)[O-])c(C)c2)C1 (configuration not stated) | -9 | 0 | 2 | -2 | 6 | -6 | . | .
COc1ccc(S(=O)(=O)NCCc2cn3nc(C)c(C)nc3n2)cc1F | 3 | 61* | -1 | -166 | 9 | 9 | + | 149*
Cc1ncc(C(=O)O)c(C(=O)O)c1N | 9 | 34* | -1 | -8 | 6 | 1 | 19 | 15*
CC(C)=CC(=O)Nc1cccc(S(=O)(=O)NC2=NCCCCC2)c1 | 2 | -1 | -1 | . | -4 | 4 | . | .
COc1ccc2oc(C(=O)OCC(=O)N3CCCCC3C)c(C)c2c1 (configuration not stated) | -4 | 63* | -2 | . | 1 | -2 | 195* | 169*
CCOc1c2ccc(C(=O)NCCc3cccs3)cc2nn1CC | 3 | 58* | -1 | -1 | 11 | 1 | 28* | 18*
Cc1ccccc1-c1ccc2c(c1)C1c3c(-c4ccccc4)nnn3-c3ccccc3C(=O)N1CC2 (configuration not stated) | . | -1 | . | . | . | . | . | .

Bioassay records from PubChem.
